What all share (parameters): scale not given: direction of the effect not stated beside the values
Assay [1] deals with Protein translocase subunit SecA (Escherichia coli (strain K12)) (UniProt P10408). In words: Assay to Identify E. coli SecA ATPase Inhibitors. In kind it is functional. Particulars: 30 µM.
Assay [2] deals with T1, Ubiquitin-activating enzyme e1, putative (Leishmania donovani (strain BPK282A1)) (UniProt E9BSI1).
T1 sequence (whole entry): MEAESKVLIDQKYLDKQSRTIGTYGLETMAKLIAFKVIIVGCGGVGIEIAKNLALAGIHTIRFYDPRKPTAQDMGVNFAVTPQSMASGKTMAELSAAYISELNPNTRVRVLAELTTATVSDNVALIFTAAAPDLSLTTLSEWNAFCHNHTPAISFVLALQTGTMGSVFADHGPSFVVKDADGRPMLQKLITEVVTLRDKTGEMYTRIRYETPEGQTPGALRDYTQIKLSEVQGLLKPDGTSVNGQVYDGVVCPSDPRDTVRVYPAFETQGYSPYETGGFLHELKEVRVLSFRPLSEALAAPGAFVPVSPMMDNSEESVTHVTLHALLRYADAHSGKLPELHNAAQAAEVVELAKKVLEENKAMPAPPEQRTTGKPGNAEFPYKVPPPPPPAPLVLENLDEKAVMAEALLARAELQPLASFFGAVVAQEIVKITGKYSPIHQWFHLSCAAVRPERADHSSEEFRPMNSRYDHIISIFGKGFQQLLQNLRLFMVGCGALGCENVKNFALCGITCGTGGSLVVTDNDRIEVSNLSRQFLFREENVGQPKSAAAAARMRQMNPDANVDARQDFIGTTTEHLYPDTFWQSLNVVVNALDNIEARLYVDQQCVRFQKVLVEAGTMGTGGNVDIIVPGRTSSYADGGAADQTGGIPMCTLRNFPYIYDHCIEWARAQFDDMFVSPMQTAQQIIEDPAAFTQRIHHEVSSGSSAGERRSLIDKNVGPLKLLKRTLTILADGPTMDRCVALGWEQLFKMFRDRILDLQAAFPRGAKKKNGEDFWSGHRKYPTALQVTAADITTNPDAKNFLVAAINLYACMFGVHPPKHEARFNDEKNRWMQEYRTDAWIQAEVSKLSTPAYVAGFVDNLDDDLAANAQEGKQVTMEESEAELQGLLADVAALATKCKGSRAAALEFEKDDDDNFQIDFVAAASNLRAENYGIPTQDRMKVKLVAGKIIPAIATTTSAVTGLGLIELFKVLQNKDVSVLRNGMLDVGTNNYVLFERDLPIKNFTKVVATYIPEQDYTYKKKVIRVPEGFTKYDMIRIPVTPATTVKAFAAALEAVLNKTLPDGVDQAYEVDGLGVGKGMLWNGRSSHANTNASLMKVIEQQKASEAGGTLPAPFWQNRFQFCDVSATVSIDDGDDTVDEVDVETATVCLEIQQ
The assay is described as follows: Leishmania donovani Ubiquitin Activating Enzyme (LdE1). The conditions noted are these: 30 µM. In kind it is functional.

The target in assay [3] is AMP-activated protein kinase, AMPK (Homo sapiens) (UniProt P54646+O43741+P54619+Q9UGJ0+Q9Y478+Q13131+Q9UGI9). The assay is described as follows: AMP-dependent Kinase enzyme assay. An in vitro enzyme assay that detects ADP turnover that is directly proportional to AMPK activity. This uses naive AMPK that is activated during the assay with MK-8722. In kind it is functional. The conditions noted are these: 30 µM.

The target of assay [4] is Sialic acid-binding Ig-like lectin 9 (Homo sapiens) (UniProt Q9Y336). In words: Hs-Siglec9 ALPHAscreen SOP 20170721. The conditions noted are these: 10 µM.
Another assay relates to Trypanosoma cruzi. The assay is described as follows: Trypanosoma cruzi phosphomannomutase and mannose-1-phosphate guanylyltransferase assay. It counts as functional. Particulars: 10 µM.
Assay [5] addresses T2, Arginase-2, mitochondrial (Homo sapiens) (UniProt P78540).
T2 sequence (whole entry): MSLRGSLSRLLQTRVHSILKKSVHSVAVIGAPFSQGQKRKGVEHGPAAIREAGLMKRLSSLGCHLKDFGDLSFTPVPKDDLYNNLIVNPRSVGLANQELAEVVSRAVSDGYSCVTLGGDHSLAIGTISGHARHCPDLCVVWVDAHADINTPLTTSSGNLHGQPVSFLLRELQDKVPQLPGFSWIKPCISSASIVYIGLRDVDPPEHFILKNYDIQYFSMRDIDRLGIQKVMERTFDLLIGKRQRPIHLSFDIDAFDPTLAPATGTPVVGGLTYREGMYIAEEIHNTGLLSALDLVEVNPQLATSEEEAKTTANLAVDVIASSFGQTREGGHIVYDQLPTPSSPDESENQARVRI
The assay is described as follows: in vitro enzyme assay to detect the production of urea directly proportional to the activity of Arginase II. Note: in the data most compounds retested in dose-response had high values. In kind it is functional. The conditions noted are these: 33.3 µM.

In assay [6] the target is T3, Proteasome subunit beta (Trypanosoma cruzi) (UniProt O96673).
T3 sequence (whole entry): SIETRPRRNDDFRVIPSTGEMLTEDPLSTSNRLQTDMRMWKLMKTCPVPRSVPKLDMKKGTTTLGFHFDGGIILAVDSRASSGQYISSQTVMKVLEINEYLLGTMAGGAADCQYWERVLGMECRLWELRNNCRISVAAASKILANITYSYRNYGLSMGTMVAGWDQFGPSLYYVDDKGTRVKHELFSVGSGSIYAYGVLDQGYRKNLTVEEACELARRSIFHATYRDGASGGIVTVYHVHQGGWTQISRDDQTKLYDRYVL
The assay is described as follows: Trypanosoma cruzi proteasome chymotrypsin-like activity (TcProtChymo) assay. Note: in the data most compounds retested in dose-response had high values. In kind it is functional. Particulars: 9.37 µM.

The species named for another assay is Homo sapiens. The assay is described as follows: To identify inhibition of the IFN signalling (Jak-Stat) pathway via expression of an eGFP reporter gene under the control of an IFN-stimulated response element (ISRE) containing MxA promoter. The conditions noted are these: 30 µM. In kind it is functional.
Assay [7] has as its target T4, Tyrosyl-tRNA synthetase, putative (Trypanosoma cruzi (strain CL Brener)) (UniProt Q4DSP6).
T4 sequence (whole entry): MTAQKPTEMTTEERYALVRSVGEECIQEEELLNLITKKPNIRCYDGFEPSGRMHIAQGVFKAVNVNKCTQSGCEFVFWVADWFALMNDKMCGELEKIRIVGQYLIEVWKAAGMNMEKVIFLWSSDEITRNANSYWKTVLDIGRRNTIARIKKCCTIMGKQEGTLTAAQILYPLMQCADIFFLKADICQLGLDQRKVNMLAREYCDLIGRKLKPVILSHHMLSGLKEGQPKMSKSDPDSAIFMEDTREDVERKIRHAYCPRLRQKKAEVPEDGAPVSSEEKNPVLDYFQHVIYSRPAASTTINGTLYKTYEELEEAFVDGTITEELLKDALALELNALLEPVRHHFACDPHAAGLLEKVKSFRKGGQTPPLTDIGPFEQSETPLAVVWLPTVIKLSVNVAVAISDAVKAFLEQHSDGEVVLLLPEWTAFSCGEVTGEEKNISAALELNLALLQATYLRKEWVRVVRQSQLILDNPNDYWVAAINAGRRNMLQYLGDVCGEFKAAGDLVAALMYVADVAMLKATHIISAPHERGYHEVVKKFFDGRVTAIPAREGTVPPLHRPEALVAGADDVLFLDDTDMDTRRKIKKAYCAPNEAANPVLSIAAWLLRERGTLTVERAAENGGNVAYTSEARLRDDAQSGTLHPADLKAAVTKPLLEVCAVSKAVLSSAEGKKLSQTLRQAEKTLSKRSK
In words: Trypanosoma cruzi tyrosyl tRNA synthetase (TcYRS) _High Tyrosine SOP. Note: in the data most compounds retested in dose-response had high values. In kind it is functional. The conditions noted are these: 30 µM.

The target of assay [8] is T4, Tyrosyl-tRNA synthetase, putative (Trypanosoma cruzi (strain CL Brener)). The assay is described as follows: Trypanosoma cruzi tyrosyl tRNA synthetase (TcYRS) SOP. It counts as functional. The conditions noted are these: 30 µM.
For assay [9], the target named is Chromo domain-containing protein 1 (Saccharomyces cerevisiae (strain ATCC 204508 / S288c) (Baker's yeast)) (UniProt P32657). In words: ScCHD-1 Enzyme Inhibition Assay. Note: in the data most compounds retested in dose-response had high values. In kind it is functional. Particulars: 30 µM.

For some assays here: Results with a measured potency or affinity are listed apart.

Chain of Protein translocase subunit SecA (Escherichia coli (strain K12)) (P10408 whole entry): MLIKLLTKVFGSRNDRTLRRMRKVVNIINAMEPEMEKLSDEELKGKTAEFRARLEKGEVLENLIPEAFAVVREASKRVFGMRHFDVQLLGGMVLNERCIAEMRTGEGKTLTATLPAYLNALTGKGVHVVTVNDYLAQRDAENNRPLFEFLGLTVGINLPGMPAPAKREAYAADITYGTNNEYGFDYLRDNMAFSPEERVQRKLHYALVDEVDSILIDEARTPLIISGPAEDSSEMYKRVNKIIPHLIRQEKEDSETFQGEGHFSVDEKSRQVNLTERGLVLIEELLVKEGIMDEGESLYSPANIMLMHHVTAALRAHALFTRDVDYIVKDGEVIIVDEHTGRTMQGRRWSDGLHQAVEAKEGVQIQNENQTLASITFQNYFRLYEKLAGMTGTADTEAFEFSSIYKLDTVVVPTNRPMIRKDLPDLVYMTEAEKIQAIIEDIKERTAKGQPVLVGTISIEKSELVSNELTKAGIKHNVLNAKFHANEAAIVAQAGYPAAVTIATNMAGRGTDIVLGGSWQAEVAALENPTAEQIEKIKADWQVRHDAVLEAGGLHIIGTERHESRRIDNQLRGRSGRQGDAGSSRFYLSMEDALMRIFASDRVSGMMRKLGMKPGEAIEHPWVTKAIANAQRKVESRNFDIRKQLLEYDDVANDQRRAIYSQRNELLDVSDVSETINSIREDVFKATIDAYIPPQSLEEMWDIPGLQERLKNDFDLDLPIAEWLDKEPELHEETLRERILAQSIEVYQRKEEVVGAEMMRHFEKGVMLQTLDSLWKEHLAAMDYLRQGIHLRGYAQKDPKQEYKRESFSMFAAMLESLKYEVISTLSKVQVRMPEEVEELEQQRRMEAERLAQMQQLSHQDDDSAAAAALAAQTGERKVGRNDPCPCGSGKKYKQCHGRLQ
Chain of Sialic acid-binding Ig-like lectin 9 (Homo sapiens) (Q9Y336 whole entry): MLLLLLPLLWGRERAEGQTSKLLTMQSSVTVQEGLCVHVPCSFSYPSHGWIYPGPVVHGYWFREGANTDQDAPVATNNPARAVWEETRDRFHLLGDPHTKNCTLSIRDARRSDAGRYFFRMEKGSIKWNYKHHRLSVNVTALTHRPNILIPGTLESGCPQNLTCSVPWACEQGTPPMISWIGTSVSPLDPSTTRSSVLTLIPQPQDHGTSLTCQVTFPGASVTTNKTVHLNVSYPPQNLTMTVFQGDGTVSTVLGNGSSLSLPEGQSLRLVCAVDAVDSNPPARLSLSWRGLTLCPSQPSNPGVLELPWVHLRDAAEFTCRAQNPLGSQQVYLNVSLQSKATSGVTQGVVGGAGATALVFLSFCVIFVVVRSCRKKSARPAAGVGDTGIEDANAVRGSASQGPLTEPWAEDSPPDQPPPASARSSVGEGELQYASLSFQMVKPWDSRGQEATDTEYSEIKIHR
Chain of Chromo domain-containing protein 1 (Saccharomyces cerevisiae (strain ATCC 204508 / S288c) (Baker's yeast)) (P32657 whole entry, the tested form may be a part): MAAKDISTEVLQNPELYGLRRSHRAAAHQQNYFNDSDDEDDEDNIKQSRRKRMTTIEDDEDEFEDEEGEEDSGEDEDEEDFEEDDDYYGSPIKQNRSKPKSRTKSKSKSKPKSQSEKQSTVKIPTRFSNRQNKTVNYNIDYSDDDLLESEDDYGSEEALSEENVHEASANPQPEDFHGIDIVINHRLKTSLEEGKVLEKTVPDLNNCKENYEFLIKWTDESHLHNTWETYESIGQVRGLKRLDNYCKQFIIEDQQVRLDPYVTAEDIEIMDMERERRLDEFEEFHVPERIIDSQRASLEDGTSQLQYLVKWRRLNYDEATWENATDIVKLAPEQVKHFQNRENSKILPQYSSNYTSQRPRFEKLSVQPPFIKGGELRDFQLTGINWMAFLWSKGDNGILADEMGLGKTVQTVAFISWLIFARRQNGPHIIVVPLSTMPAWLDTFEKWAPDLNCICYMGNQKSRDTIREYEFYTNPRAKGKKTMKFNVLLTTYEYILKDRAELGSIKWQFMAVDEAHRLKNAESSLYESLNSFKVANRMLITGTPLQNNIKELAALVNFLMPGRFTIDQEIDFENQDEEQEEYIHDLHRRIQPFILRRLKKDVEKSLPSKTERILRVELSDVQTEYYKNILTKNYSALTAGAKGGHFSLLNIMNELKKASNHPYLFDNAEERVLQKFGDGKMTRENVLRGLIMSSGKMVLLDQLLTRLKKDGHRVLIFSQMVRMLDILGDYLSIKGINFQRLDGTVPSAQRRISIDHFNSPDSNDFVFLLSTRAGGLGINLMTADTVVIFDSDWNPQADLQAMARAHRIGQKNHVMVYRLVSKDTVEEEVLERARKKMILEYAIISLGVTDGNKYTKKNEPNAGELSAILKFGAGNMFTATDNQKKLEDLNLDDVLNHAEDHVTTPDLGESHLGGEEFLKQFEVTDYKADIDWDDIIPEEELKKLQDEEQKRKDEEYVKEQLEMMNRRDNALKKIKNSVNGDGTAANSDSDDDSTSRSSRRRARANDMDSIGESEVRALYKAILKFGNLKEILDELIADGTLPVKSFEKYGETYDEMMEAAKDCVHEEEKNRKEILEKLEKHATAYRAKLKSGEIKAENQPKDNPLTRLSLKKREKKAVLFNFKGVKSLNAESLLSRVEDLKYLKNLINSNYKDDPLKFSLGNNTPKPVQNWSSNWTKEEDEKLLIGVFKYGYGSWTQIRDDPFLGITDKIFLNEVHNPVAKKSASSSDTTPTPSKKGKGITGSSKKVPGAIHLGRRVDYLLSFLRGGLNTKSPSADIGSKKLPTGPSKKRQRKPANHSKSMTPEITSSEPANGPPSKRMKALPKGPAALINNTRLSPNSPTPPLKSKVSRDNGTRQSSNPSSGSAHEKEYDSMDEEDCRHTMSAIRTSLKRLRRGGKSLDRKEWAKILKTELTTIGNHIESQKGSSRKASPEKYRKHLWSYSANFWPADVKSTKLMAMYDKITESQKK

As to `CNC(=O)c1nc2c(s1)CCN(C(=O)c1cccnc1)CC2`, the Percent Effect is 2.24% in [1]; 0% in assay [2]; 4.01% in [3]; 3.91% in assay [4]; -3.67% in the assay with Trypanosoma cruzi; -50.4% in assay [5]. Moreover, the Percent Effect in assay [6] was 3.42%; in the assay filed under Homo sapiens, 3.61%; in [7], 3.12%; in assay [8], 5%; in assay [9] it was -2.25%.

`CCc1nc(CN2CCCC(N(C)Cc3cnn(C)c3)C2)no1` (stereo not given): the Percent Effect was -1.5% in assay [1]; 8.22% in [2]; -0.902% in assay [3]; 3.69% in assay [4]; 2.74% in the assay on Trypanosoma cruzi; 5.91% in assay [5]. In addition, the Percent Effect is 9.23% in assay [6]; -2.09% in the assay filed under Homo sapiens; 1.07% in [7]; 2.5% in assay [8]; -3.19% in [9].

With `CNc1cc(C2CCCN2Cc2ccccc2C(=O)O)ccn1` (stereo not given), the Percent Effect in assay [1] was -4.24%; in assay [2] it was -6.76%; in [3], 3.65%; in assay [4], -0.354%; with Trypanosoma cruzi, -1.19%; in [5], -0.696%. Also, the Percent Effect was 7.33% in assay [6]; 7.54% in the assay listed under Homo sapiens; 8.6% in assay [7]; 11.7% in assay [8]; -11.7% in [9].

Consider `O=C(NCCn1ccc(-c2ccccn2)n1)C1CC1`, for which the Percent Effect in [1] was -1.6%; in assay [2] it was 0%; in assay [3], 8.98%; in [4] it was 2.65%; in the assay on Trypanosoma cruzi it was -3.85%; in assay [5], 5.81%. The Percent Effect in [6] is 2.79%; in the assay listed under Homo sapiens, 7.05%; in assay [7], 3.17%; in assay [8], 3.85%; in assay [9] it was -0.508%.

`COc1ccc(Cc2nnc(SC)o2)cc1OC`: the Percent Effect is -4.8% in assay [1]; 0% in [2]; -3.66% in assay [3]; 1.57% in assay [4]; 6.72% in the assay on Trypanosoma cruzi; -1.56% in assay [5]. In addition, the Percent Effect in [6] is 8.72%; in the assay listed under Homo sapiens, -12.7%; in [7], 3.83%; in [8] it was 11.1%; in assay [9], -3.69%.

Regarding `CCNS(=O)(=O)c1ccc(C)c(C(=O)N(C)Cc2ccco2)c1`, the Percent Effect in assay [1] was -2.78%; in [2], -4.17%; in [3] it was 4.21%; in [4] it was 0.221%; in the assay on Trypanosoma cruzi, -1.65%; in assay [5] it was 0.442%. The Percent Effect in assay [6] is 13%; in the assay listed under Homo sapiens it was -0.366%; in assay [7], -27.4%; in assay [8], -2.56%; in assay [9], 2.86%.

With `CCc1nc(CN2CCCC(NCc3cnn(C(C)(C)C)c3)C2)no1` (stereo not given), the Percent Effect in assay [1] was -2.85%; in [2], 2.53%; in assay [3], -0.494%; in [4], 3.84%; in the assay on Trypanosoma cruzi, -1.6%; in assay [5], -1.52%. Moreover, the Percent Effect in assay [6] was 6.63%; in the assay filed under Homo sapiens, 14.9%; in assay [7], -1.48%; in [8] it was -1.27%; in [9], -0.901%.

As to `CN(C)CC1CSCCCN1C(=O)c1ccc(=O)[nH]c1` (stereo not given), the Percent Effect is -6.61% in [1]; 2.6% in [2]; 6.1% in assay [3]; 5.73% in assay [4]; -5.82% with Trypanosoma cruzi; 0.645% in assay [5]. In addition, the Percent Effect is 7.66% in assay [6]; 0.342% in the assay listed under Homo sapiens; -1.06% in [7]; 3.85% in assay [8]; -3.68% in assay [9].

`CC(C)c1nc(C2CCCN2C(=O)c2nccnc2N)no1` (stereo not given): the Percent Effect in assay [1] is -6.3%; in assay [2], 16.2%; in [3] it was -11%; in assay [4], 23.1%; in the assay with Trypanosoma cruzi it was 4.18%; in assay [5], -4.99%. The Percent Effect in assay [6] is 6.1%; in the assay listed under Homo sapiens, 12.1%; in assay [7] it was 6.93%; in assay [8], 23.2%; in assay [9] it was -5.79%.

As for `c1csc(-c2nc(CN3CCOC(Cn4cncn4)C3)cs2)c1` (stereo not given), the Percent Effect in assay [1] is -4.12%; in [2] it was 7.89%; in assay [3] it was -2.14%; in assay [4], 1.07%; in the assay with Trypanosoma cruzi, -3.83%; in assay [5] it was 0%. The Percent Effect was 15.5% in assay [6]; -10.6% in the assay listed under Homo sapiens; 4.43% in assay [7]; 6.17% in assay [8]; -6.35% in assay [9].

Source of the values: ChEMBL document CHEMBL3988442, “University of Dundee, Small-Polar-MMV Screening Library” (2021).
